# From PubChem
# Anthrax LF inh2: Bacillus anthracis LF protease inhibitors, primary screen, biochemical, multiplex microsphere, MLPCN library | Lethal factor (Bacillus anthracis), P15917 | multiplex microsphere protease cleavage assay | inhibition, % at 10 µM | actives 0.12% (n = 360,000); further: plate controls were buffer without enzyme for full effect and enzyme alone for no effect
# SARS 3CLpro inh: SARS-CoV 3CLpro protease inhibitors, primary screen, biochemical, quenched FRET; Replicase polyprotein 1ab (Severe acute respiratory syndrome coronavirus), P0C6X7; inhibition, % at 6 µM; actives 0.14% (n = 290,000); recombinant SARS-CoV 3CLpro, quenched FRET peptide cleavage; in the data active means inhibition above about 12%
# Bead autofluor: flagged as autofluorescent in microsphere protease counterscreen | compound autofluorescence counterscreen, microsphere flow cytometry; hits give high values | fluorescence intensity (test concentration not listed) | actives 3.1% (n = 360,000) | AID 624483; in the data active means fluorescence intensity above about 16000; inconclusive means no clear call, values can overlap the other calls
# BoNT F protease: BoNT/F light chain protease inhibitors, primary screen, biochemical, flow cytometry, MLPCN library; AID 588497, 2011; inhibition, % at 10 µM; actives 0.22% (n = 360,000); Multiplex microsphere protease cleavage assay; Botulinum neurotoxin type F light chain protease (Clostridium botulinum); in the data active means inhibition above about 35%, passing the limit was not always enough; inconclusive means no clear call, values can overlap the other calls; further: plate controls were buffer without enzyme for full effect and enzyme alone for no effect
# BoNT A protease: BoNT/A light chain protease inhibitors, primary screen, biochemical, flow cytometry, MLPCN library; AID 588499, 2011; Botulinum neurotoxin type A light chain protease (Clostridium botulinum A str. ATCC 3502); multiplex microsphere protease substrate cleavage; actives 0.17% (n = 360,000); inhibition, % at 10 µM; further: plate controls were buffer without enzyme for full effect and enzyme alone for no effect
# * = called active by the depositor; u = inconclusive; x = no result given. Most compounds without a hit are left out; they make up all but 3.5% or so of the library. Unless noted, no stated cut-off is given here; in the data, active means inhibition above about 30%; inconclusive means no clear call, values can overlap the other calls; inactive means below that.
SMILES,Anthrax LF inh2,SARS 3CLpro inh,Bead autofluor,BoNT F protease,BoNT A protease
COc1ccc(C(CNC(=O)CCOc2ccccc2)N(C)C)cc1 (configuration not stated),x,0,x,x,x
O=C(NCCc1ccccc1F)C1CCCN1S(=O)(=O)c1ccc2ccccc2c1 (configuration not stated),-4,5,20558*,-3,0
CCOc1cc(C(c2c(C)[nH][nH]c2=O)c2c(C)[nH][nH]c2=O)ccc1OC(=O)c1cccc([N+](=O)[O-])c1,0,3,19908*,-4,3
COc1cc(Br)cc(CN2CCN(C/C=C/c3ccccc3)CC2)c1O,-6,9,11697,-12,-2
CCOC(=O)c1cc2c(n(-c3ccccc3)c1=O)CC(C)(C)CC2=O,-1,-3,25220*,-7,-5
Cc1cc2cc(CN3C(=O)c4ccccc4C3=O)ccc2n1C,13,3,2185,-57,88*
COc1ccc(OC)c(C(C)NC(=O)c2ccc(Br)cc2)c1 (configuration not stated),3,0,9972,2,1
O=c1c2ccccc2nc(SCc2nnc(-c3ccccc3)o2)n1-c1ccccc1,-5,x,11365,-7,-1
CC(Sc1nnnn1C)C(=O)Nc1ccccc1 (configuration not stated),-1,2,4532,5,1
COc1ccccc1NC(=O)C1=C(C)Nc2nnnn2C1c1cccc(C)c1 (configuration not stated),-6,-3,5859,11,0
CCC(CC)C(=O)NCCc1ccc(S(N)(=O)=O)cc1,1,-4,21021*,6,4
CCOCCCNCc1cccc(OCc2ccc(F)cc2)c1,-1,2,2554,-10,0
Cc1ccc2c(CNCc3ccco3)cc(=O)oc2c1,-3,3,23320*,0,0
CCOC(=O)C1=C(C)NC(=O)NC1c1ccsc1 (configuration not stated),-9,6,3266,-3,0
COCCn1nnnc1C(CC(C)C)N1CCN(C(=O)c2ccco2)CC1 (configuration not stated),-7,2,4476,u,0
Cc1ccc(C)c(NC(=O)c2cc(S(=O)(=O)N3CCOCC3)cn2C)c1,1,-6,4587,4,0
O=C(Nc1ccc(Cl)cc1F)C1CC1c1ccccc1 (configuration not stated),1,7,4174,10,1
COc1ccc2sc(NC(=O)CC(C)C)nc2c1,-1,-2,20332*,0,0
O=C(O)c1cccc(Nc2nc(C(F)(F)F)nc3ccccc23)c1,2,9,4588,6,0
CCN1CCN(C(=O)CN(C)S(=O)(=O)c2ccc(OC)c(C)c2)CC1,2,3,10781,5,1
N#CC1=C(N)N(c2ccccc2)C2=C(C(=O)CCC2)C1c1ccsc1 (configuration not stated),1,6,16252*,-3,0
O=C1/C(=C/c2ccc([N+](=O)[O-])cc2)CCc2ccccc21,x,-3,x,x,x
Nc1nc(-c2cccnc2)nc2sc3c(c12)CCCC3,-2,-2,2187,-5,-1
Cc1cccc(NC(=O)CSc2nnc(-c3ccc(S(=O)(=O)N4CCOCC4)cc3)n2C)c1,-6,-1,16637*,-2,0
CC(C)C(=O)Nc1nc(-c2ccccc2)ns1,-7,-1,22460*,3,u
SMILES,Anthrax LF inh2,SARS 3CLpro inh,Bead autofluor,BoNT F protease,BoNT A protease
NC(=O)COC(=O)c1cc(=O)[nH]c2ccccc12,-5,2,4721,-5,-1
COc1ccc(NS(=O)(=O)c2ccc(-n3nnc4ccccc43)c([N+](=O)[O-])c2)cc1,-11,1,21241*,0,3
CC(CCC(=O)Nc1nncs1)C(=O)O (configuration not stated),0,2,5309,2,0
O=C(CCc1ccccc1)NC(=S)Nc1cc(C(F)(F)F)ccc1N1CCOCC1,0,2,19113*,-2,2
O=C(CN1CCOCC1)Nc1cccc(Cl)c1Cl,1,3,23826*,-9,u
NC(=O)c1ccccc1NS(=O)(=O)c1ccc(S(=O)(=O)N2CCCC2)cc1,-18,x,4285,3,0
COC(=O)c1ccc2c(=O)n(NC(C)=O)c(=S)[nH]c2c1,-3,3,23622*,-5,-2
Cc1ccnc(N/C=C(\C#N)c2nc(-c3cccc(Br)c3)cs2)c1,39*,-1,8599,39*,56*
COc1ccc(Cn2c(/C=C/c3ccccc3)nc3ccccc32)cc1,2,2,24328*,-4,-1
CCn1ncc(C2=NOC(C(=O)Nc3cccnc3)C2)c1C (configuration not stated),-8,-2,22133*,4,3
Nc1ncnc(Nc2cc(Cl)cc(Cl)c2)c1[N+](=O)[O-],3,0,1979,-6,-1
COc1cccc(-c2ccc(-c3noc(-c4cccs4)n3)c(OC)n2)c1,1,4,2890,5,0
CCOc1cccc2cc(C(=O)Nc3cc(C)on3)c(=O)oc12,-2,-4,24162*,-4,u
CCOc1ccc(-c2cc(CCCC(=O)Nc3cc(OC)ccc3OC)no2)cc1,0,7,9945,-8,0
FC(F)(F)c1nnc2c(Sc3ccccn3)nc3ccccc3n12,1,2,22962*,3,1
COC(CNC(=O)c1ccc2c(c1)nc(C)n2-c1ccc(F)c(F)c1)OC,-2,0,22581*,5,1
Cc1ccc(SCC(=O)O/N=C(\N)c2ccc([N+](=O)[O-])cc2)cc1,-1,-2,22162*,3,3
COc1cc(/C=N\Nc2nc(-c3ccc(C)cc3)c(NC(C)=O)s2)ccc1O,-7,3,6243,2,0
CCOCCCN(C(=O)c1snc(C(N)=O)c1N)C(C(=O)NCCC(C)C)c1ccc(Cl)cc1 (configuration not stated),-13,-2,4024,24,-5
COc1ccc2cc(C(c3nnnn3C3CCCC3)N3CCc4ccccc4C3)c(=O)[nH]c2c1 (configuration not stated),2,-1,9920,-4,2
COc1cccc(N2CCN(c3c(C#N)c(C(F)(F)F)nn3C)CC2)c1,-5,1,3310,2,1
O=C(CN1C(=O)COc2ccccc21)N(Cc1cccnc1)Cc1cccc(F)c1,0,0,16903*,-4,u
CC(C)CNC(=O)c1ccc2c(c1)C(=O)N(C1CCCCC1)C2=O,-14,5,3243,u,-2
O=C(CCS(=O)(=O)Cc1ccccc1)NCCc1ccccc1,7,2,3008,-2,0
CN1CCN(NC(=O)Nc2cccc(F)c2)CC1,0,-1,4472,-3,1
